This is an account of results in PubChem BioAssay (NCATS).

Results filed as inconclusive are left out. Activity calls are given as the source filed them. Calls follow the shape of the dose curve; as a rule, active = well fitted inhibition curve with a large enough effect; inconclusive = small, poorly fitted or top-dose-only effect; inactive = no such curve, though single readings can be large or run the other way.
Potency is read from the fitted curve at half-maximal effect.

The first assay is described as follows: qHTS Screen of the MIPE 4.0 Collection Against Ewings Sarcoma (RDES) (AID 1259252). Also: nearly all actives have a fitted effect of over 35% in size. The conditions noted are these: RD-ES Ewing sarcoma viability, CellTiter-Glo, 48 h; series mostly up to 45.8 µM. An outline of the steps: (§1)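 After a 4 h attachment period in RPMI/5% FBS, cells were pin-dosed with test compounds; DMSO served as negative and 9.2 uM bortezomib (final) as positive control. Luminescent CellTiter-Glo signal at 48 h defined viability.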
`CC(C)c1cnn2c(NCc3ccccc3)cc(N[C@@H](CO)[C@H](O)CO)nc12`: the Potency was 0.469 µM (active).

With `COc1cc2c(Nc3ccc(NC(=O)c4ccccc4)cc3)ncnc2cc1OCCCN1CCOCC1`, the Potency is 23.5 µM (active).

On to `CCn1cc(-c2ccnc3[nH]c(-c4cccc(CN(C)C)c4)cc23)c(-c2ccc(NC(=O)N(C)C)cc2)n1`, for which the Potency was 7.43 µM (active).

`CC(C)c1noc(N2CCC(COc3ccc(-c4ccc(S(C)(=O)=O)cc4)nc3)CC2)n1`: the Potency entry was “inactive”.

As to `COc1c(N2C[C@@H]3CCCN[C@H]3C2)c(F)cc2c(=O)c(C(=O)O)cn(C3CC3)c12`, the Potency result was “inactive”.

With `C[C@@]12O[C@@H](C[C@]1(O)CO)n1c3ccccc3c3c4c(c5c6ccccc6n2c5c31)CNC4=O`, the Potency is 1.18 µM (active).

`O=C(O)CO.[NH2-].[NH2-].[Pt+2]`: the Potency result was “inactive”.

`Nc1ncnc2c1c(-c1cccc(OCc3ccccc3)c1)cn2C1CC(CN2CCCC2)C1` (stereo not given): the Potency is 23.5 µM (active).

For the compound `N#CCNC(=O)c1ccc(-c2ccnc(Nc3ccc(N4CCOCC4)cc3)n2)cc1`, the Potency was 11.8 µM (active).

As for `CCN(CC)CCNC(=O)c1ccc2nc(-c3ccccc3)c(-c3ccc(CN4CCC(n5c(=O)[nH]c6ccccc65)CC4)cc3)nc2c1`, the Potency is 23.5 µM (active).

As to `COc1cc2nccc(Oc3ccc(NC(=O)C4(C(=O)Nc5ccc(F)cc5)CC4)cc3)c2cc1OC`, the Potency was 1.32 µM (active).

For the compound `Cc1nc2ccc(CN(C)c3ccc(C(=O)N[C@@H](CCC(=O)O)C(=O)O)s3)cc2c(=O)[nH]1`, the Potency is 0.0166 µM (active).

Regarding `CN(c1ncccc1CNc1nc(Nc2ccc3c(c2)CC(=O)N3)ncc1C(F)(F)F)S(C)(=O)=O`, the Potency was 11.8 µM (active).

In the case of `Cn1cc(-c2ccncc2)c(-c2ccc(OCc3ccc4ccccc4n3)cc2)n1`, the Potency was 16.6 µM (active).

In the case of `Cc1cn2cc(C(=O)N(C)CCO)cc(N[C@@H]3CCOc4cccc(C)c43)c2n1`, the Potency entry was “inactive”.

With `Nc1ccn([C@@H]2CS[C@H](CO)O2)c(=O)n1`, the Potency result is “inactive”.

With `Clc1cccc(-c2nnnn2Cc2cccnc2)c1Cl`, the Potency entry was “inactive”.

On to `C[C@@H](Oc1cc(-n2cnc3ccc(CN4CCN(C)CC4)cc32)sc1C(N)=O)c1ccccc1C(F)(F)F`, for which the Potency was 0.0935 µM (active).

In the case of `CC(C)(C)NC(=O)[C@H]1CN(Cc2cccnc2)CCN1C[C@@H](O)C[C@@H](Cc1ccccc1)C(=O)N[C@H]1c2ccccc2C[C@H]1O`, the Potency is 1.05 µM (active).

Turning to `O=C(NCCCNc1nc(Nc2cccc(NC(=O)N3CCCC3)c2)ncc1I)c1cccs1`, the Potency is 13.2 µM (active).

For `CN1c2cc(O)c(N=NC(N)=O)cc2CC1S(=O)(=O)O` (stereo not given), the Potency entry was “inactive”.

`c1cc(-c2cnn3cc(-c4ccc(OCCN5CCCCC5)cc4)cnc23)ccn1`: the Potency was 20.9 µM (active).

With `CC=CC1=C(C(=O)O)N2C(=O)[C@H](NC(=O)[C@H](N)c3ccc(O)cc3)[C@@H]2SC1`, the Potency result is “inactive”.

As to `CC(O)C1C(=O)N2C(C(=O)O)=C(SC3CNC(C(=O)N(C)C)C3)C(C)C12` (stereo not given), the Potency entry is “inactive”.

Take `c1nc2nc(Nc3ccc(N4CCOCC4)cc3)nc(NC3CCCCC3)c2[nH]1`: the Potency is 14.8 µM (active).

Consider `CC1COC2(CCN(c3nc(=O)c4cc(C(F)(F)F)cc([N+](=O)[O-])c4s3)CC2)O1` (stereo not given), for which the Potency result was “inactive”.

As for `Nc1nccc(Oc2ccc(NC(=O)c3c[nH]cc(-c4ccc(F)cc4)c3=O)cc2F)c1Cl`, the Potency is 1.66 µM (active).

Regarding `CC(C)CC(=O)Nc1n[nH]c2c1CN(C(=O)C1CCN(C)CC1)C2(C)C`, the Potency was 0.296 µM (active).

In the case of `OCc1ccc(-c2ccc(-c3ccc(CO)s3)o2)s1`, the Potency was 0.0526 µM (active).

For `Cc1nc(Nc2n[nH]c3c2CN(C(=O)N[C@H](CN(C)C)c2ccccc2)C3(C)C)c2sccc2n1`, the Potency was 3.32 µM (active).

Take `COc1cc(-c2nn(C3CCC(N4CCN(C(C)=O)CC4)CC3)c3ncnc(N)c23)ccc1NC(=O)c1cc2ccccc2n1C` (stereo not given): the Potency is 1.87 µM (active).

Take `COc1cc2c(NC3CCN(C(C)C)CC3)nc(C3CCCCC3)nc2cc1OCCCN1CCCC1`: the Potency was 7.43 µM (active).

On to `COc1cc(C(=O)NS(=O)(=O)c2ccccc2C)ccc1Cc1cn(C)c2ccc(NC(=O)OC3CCCC3)cc12`, for which the Potency was 23.5 µM (active).

`CCc1c2c(nc3ccc(O)cc13)-c1cc3c(c(=O)n1C2)COC(=O)[C@]3(O)CC`: the Potency was 0.0021 µM (active).

Regarding `COC(=O)C[C@](O)(CCCC(C)(C)O)C(=O)O[C@@H]1C(OC)=C[C@]23CCCN2CCc2cc4c(cc2[C@H]13)OCO4`, the Potency result was “inactive”.

The next assay is described as follows: qHTS Screen of the MIPE 4.0 Collection Against Ewings Sarcoma (TC71) (AID 1259253). Also: nearly all actives have a fitted effect of over 40% in size. The conditions noted are these: TC71 Ewing sarcoma viability, CellTiter-Glo, 48 h; series mostly up to 45.8 µM. An outline of the steps:
as §1
(In general: In qHTS, concentration-response curves come from the screen itself.)
Turning to `CC(C)c1cnn2c(NCc3ccccc3)cc(N[C@@H](CO)[C@H](O)CO)nc12`, the Potency is 0.264 µM (active).

On to `COc1cc2c(Nc3ccc(NC(=O)c4ccccc4)cc3)ncnc2cc1OCCCN1CCOCC1`, for which the Potency was 16.6 µM (active).

For `CCn1cc(-c2ccnc3[nH]c(-c4cccc(CN(C)C)c4)cc23)c(-c2ccc(NC(=O)N(C)C)cc2)n1`, the Potency is 3.72 µM (active).

With `CC(C)c1noc(N2CCC(COc3ccc(-c4ccc(S(C)(=O)=O)cc4)nc3)CC2)n1`, the Potency result is “inactive”.

`COc1c(N2C[C@@H]3CCCN[C@H]3C2)c(F)cc2c(=O)c(C(=O)O)cn(C3CC3)c12`: the Potency result is “inactive”.

Turning to `C[C@@]12O[C@@H](C[C@]1(O)CO)n1c3ccccc3c3c4c(c5c6ccccc6n2c5c31)CNC4=O`, the Potency is 0.59 µM (active).

Consider `O=C(O)CO.[NH2-].[NH2-].[Pt+2]`, for which the Potency result was “inactive”.

Take `Nc1ncnc2c1c(-c1cccc(OCc3ccccc3)c1)cn2C1CC(CN2CCCC2)C1` (stereo not given): the Potency was 5.26 µM (active).

Take `N#CCNC(=O)c1ccc(-c2ccnc(Nc3ccc(N4CCOCC4)cc3)n2)cc1`: the Potency is 4.69 µM (active).

In the case of `CCN(CC)CCNC(=O)c1ccc2nc(-c3ccccc3)c(-c3ccc(CN4CCC(n5c(=O)[nH]c6ccccc65)CC4)cc3)nc2c1`, the Potency is 23.5 µM (active).

In the case of `COc1cc2nccc(Oc3ccc(NC(=O)C4(C(=O)Nc5ccc(F)cc5)CC4)cc3)c2cc1OC`, the Potency is 2.35 µM (active).

In the case of `Cc1nc2ccc(CN(C)c3ccc(C(=O)N[C@@H](CCC(=O)O)C(=O)O)s3)cc2c(=O)[nH]1`, the Potency is 0.0209 µM (active).

Take `CN(c1ncccc1CNc1nc(Nc2ccc3c(c2)CC(=O)N3)ncc1C(F)(F)F)S(C)(=O)=O`: the Potency is 5.9 µM (active).

As for `Cn1cc(-c2ccncc2)c(-c2ccc(OCc3ccc4ccccc4n3)cc2)n1`, the Potency was 16.6 µM (active).

With `Cc1cn2cc(C(=O)N(C)CCO)cc(N[C@@H]3CCOc4cccc(C)c43)c2n1`, the Potency entry is “inactive”.

With `Nc1ccn([C@@H]2CS[C@H](CO)O2)c(=O)n1`, the Potency result is “inactive”.

Turning to `Clc1cccc(-c2nnnn2Cc2cccnc2)c1Cl`, the Potency result was “inactive”.

For the compound `C[C@@H](Oc1cc(-n2cnc3ccc(CN4CCN(C)CC4)cc32)sc1C(N)=O)c1ccccc1C(F)(F)F`, the Potency is 0.0743 µM (active).

On to `CC(C)(C)NC(=O)[C@H]1CN(Cc2cccnc2)CCN1C[C@@H](O)C[C@@H](Cc1ccccc1)C(=O)N[C@H]1c2ccccc2C[C@H]1O`, for which the Potency was 1.18 µM (active).

Regarding `O=C(NCCCNc1nc(Nc2cccc(NC(=O)N3CCCC3)c2)ncc1I)c1cccs1`, the Potency is 16.6 µM (active).

On to `CN1c2cc(O)c(N=NC(N)=O)cc2CC1S(=O)(=O)O` (stereo not given), for which the Potency entry was “inactive”.

Take `c1cc(-c2cnn3cc(-c4ccc(OCCN5CCCCC5)cc4)cnc23)ccn1`: the Potency is 14.8 µM (active).

As to `CC=CC1=C(C(=O)O)N2C(=O)[C@H](NC(=O)[C@H](N)c3ccc(O)cc3)[C@@H]2SC1`, the Potency result is “inactive”.

As for `CC(O)C1C(=O)N2C(C(=O)O)=C(SC3CNC(C(=O)N(C)C)C3)C(C)C12` (stereo not given), the Potency entry was “inactive”.

For `c1nc2nc(Nc3ccc(N4CCOCC4)cc3)nc(NC3CCCCC3)c2[nH]1`, the Potency was 2.64 µM (active).

`CC1COC2(CCN(c3nc(=O)c4cc(C(F)(F)F)cc([N+](=O)[O-])c4s3)CC2)O1` (stereo not given): the Potency entry is “inactive”.

Take `Nc1nccc(Oc2ccc(NC(=O)c3c[nH]cc(-c4ccc(F)cc4)c3=O)cc2F)c1Cl`: the Potency was 2.96 µM (active).

With `CC(C)CC(=O)Nc1n[nH]c2c1CN(C(=O)C1CCN(C)CC1)C2(C)C`, the Potency was 0.743 µM (active).

For `OCc1ccc(-c2ccc(-c3ccc(CO)s3)o2)s1`, the Potency is 26.4 µM (active).

`Cc1nc(Nc2n[nH]c3c2CN(C(=O)N[C@H](CN(C)C)c2ccccc2)C3(C)C)c2sccc2n1`: the Potency was 1.32 µM (active).

For the compound `COc1cc(-c2nn(C3CCC(N4CCN(C(C)=O)CC4)CC3)c3ncnc(N)c23)ccc1NC(=O)c1cc2ccccc2n1C` (stereo not given), the Potency is 2.96 µM (active).

`COc1cc2c(NC3CCN(C(C)C)CC3)nc(C3CCCCC3)nc2cc1OCCCN1CCCC1`: the Potency is 7.43 µM (active).

Regarding `COc1cc(C(=O)NS(=O)(=O)c2ccccc2C)ccc1Cc1cn(C)c2ccc(NC(=O)OC3CCCC3)cc12`, the Potency is 23.5 µM (active).

In the case of `CCc1c2c(nc3ccc(O)cc13)-c1cc3c(c(=O)n1C2)COC(=O)[C@]3(O)CC`, the Potency is 0.0023 µM (active).

Take `COC(=O)C[C@](O)(CCCC(C)(C)O)C(=O)O[C@@H]1C(OC)=C[C@]23CCCN2CCc2cc4c(cc2[C@H]13)OCO4`: the Potency entry is “inactive”.
